# Results reported in ChEMBL document CHEMBL1157539, “Thousands of chemical starting points for antimalarial lead identification” (Nature, 2010).
# Tests used:
# Format in all cases: functional
# Plasmodium falciparum [1] = experiment: GSK_TCMDC: Inhibition of Plasmodium falciparum 3D7 in whole red blood cells, using parasite LDH activity as an index of growth. Test compounds present at 2uM
# Plasmodium falciparum [2] = experiment: GSK_TCMDC: Inhibition of Plasmodium falciparum Dd2 in whole red blood cells, using parasite LDH activity as an index of growth. Test compounds present at 2uM
# HepG2 = experiment: GSK_TCMDC: Percent inhibition of human HepG2 cell line. Test compounds present at 10uM.
Structure (SMILES),Inhibition (Plasmodium falciparum [1]) [%],Inhibition (Plasmodium falciparum [2]) [%],Inhibition (HepG2) [%]
O=C(Nc1cccc(CN2CCCN(CCc3ccccc3)CC2)c1)c1cc2ccccc2s1.O=C(O)C(F)(F)F,93,39,37
O=C(Nc1ccc(C(F)(F)F)cc1)Nc1cccc([N+](=O)[O-])c1,100,98,20
O=C(O)C(F)(F)F.Oc1ccc(CCNc2nc(NCc3ccccc3Oc3ccc(C(F)(F)F)cc3)nc(N3CCNCC3)n2)cc1,86,2,26
COc1c(C2CCN(CCCCNC(=O)c3ccc(-c4ccc(C#N)cc4)cc3)CC2)cc(Cl)c2c1CCCC2,93,59,45
CCOc1ccc(C(=O)Nc2ccc(-c3nc4ccccc4[nH]3)cc2)cc1[N+](=O)[O-],100,70,22
Cl.N#Cc1ccc(NC(=O)Nc2ccc3c(c2)CCN(C2CCC2)CC3)cc1,96,11,6
NS(=O)(=O)c1ccccc1Nc1nc(Nc2ccc(N3CCOCC3)cc2)nc2c1CCC2.O=CO,96,99,21
O=C(/C=C/c1ccc(Cl)c(Cl)c1)NCCCCCN1CCC(NC(=O)Nc2cccc(Cl)c2F)CC1,100,30,75
COc1ccc(CN2CCC(NCc3cccc([N+](=O)[O-])c3)CC2)cc1.O=C(O)C(F)(F)F,92,3,6
c1ccc(Oc2ccc(Nc3ccnc4cc(-c5csc(CN6CCCCC6)n5)ccc34)cc2)nc1,100,95,22
Cc1cc2cc(/C=C/C(=O)NC3CCC(CCN4CCc5ccc(C#N)cc5CC4)CC3)ccc2[nH]1.Cl (stereo unspecified),85,49,6
Fc1ccc2[nH]c(-c3cccc(-c4cccc(CNCc5ccccc5)c4)c3)nc2c1.O=C(O)C(F)(F)F,100,52,24
Cc1cccc2nc(-c3cccc(-c4cccc(NC(=O)CC5NC(=O)c6ccccc65)c4)c3)[nH]c12 (stereo unspecified),92,49,8
Clc1cccc(CNC2CCN(CC3CCCCC3)CC2)c1.O=C(O)C(F)(F)F,97,24,4
COc1ccc(Nc2nc(N/N=C/c3ccc(-c4ccc([N+](=O)[O-])cc4)o3)nc(Nc3ccccc3)n2)cc1,100,17,0
CN1CCN(CCc2ccc3nc(-c4csc(Cc5cc(Cl)ccc5OCc5ccccc5)n4)[nH]c3c2)CC1,100,97,30
Cc1cnn(-c2cccc(C(=O)NC3CCC(CCN4CCc5ccc(C#N)cc5CC4)CC3)c2)c1.Cl (stereo unspecified),94,48,24
CN(C)CCNC(=O)N1CCCN(c2ncnc3cc(-c4ccc(Cl)cc4)sc23)CC1.O=C(O)C(F)(F)F,98,21,41
CN1CCN(c2ccc(Nc3nc(N)c4ccn(C5CCC5)c4n3)cc2)CC1.O=C(O)C(F)(F)F,93,47,0
CCC(CC)CN1C(=O)C(c2ccccc2)(c2ccccc2)N=C1N.O=CO,97,81,14
Cc1cc(N[C@@H](Cc2ccccc2)C(=O)Nc2ccccc2)nc(NCCN2CCCC2)n1.O=C(O)C(F)(F)F,94,0,8

Structure (SMILES),Inhibition (Plasmodium falciparum [1]) [%],Inhibition (Plasmodium falciparum [2]) [%],Inhibition (HepG2) [%]
COc1ccc(C2=[N+]([O-])c3ccccc3C2=O)cc1,93,61,2
CN1CCN(c2cc(-c3cccc(C(F)(F)F)c3)nc(-c3ccncc3)n2)CC1,100,98,38
CCCC(C)Nc1nc(C)cc(N[C@@H](CC(C)C)C(=O)Nc2ccc(OC)cc2)n1.O=C(O)C(F)(F)F (stereo partly specified),98,68,18
CS(=O)(=O)c1ccc(CNCc2ccc(-c3ccc(-c4nc5cc(F)ccc5[nH]4)s3)cc2)cc1.O=C(O)C(F)(F)F,100,97,22
O=C(Nc1cccc(-c2ccc(NCCCN3CCCC3)nc2)c1)c1ccccc1,100,21,22
COc1cc(Nc2nccc(NCC(O)c3ccc(C(F)(F)F)cc3)n2)cc(OC)c1OC (stereo unspecified),91,14,45
CS(=O)(=O)Nc1ccc2[nH]cc(C3CCN(CCCCCNC(=O)/C=C/c4ccc(Cl)c(Cl)c4)CC3)c2c1,100,0,1
Cn1cc(-c2ccnc3[nH]c(-c4cccc(CNC5CCC(O)CC5)c4)cc23)cn1.O=C(O)C(F)(F)F (stereo unspecified),95,82,48
COc1ccc(-c2cccc(CNC3CCN(CC4Cn5c(=O)ccc6ccc(F)c4c65)CC3)c2)cc1.O=C(O)C(F)(F)F (stereo unspecified),100,74,22
CCCN1CC[C@@H](CCCc2ccnc3ccc(O)cc23)[C@@H](CC)C1.Cl,93,14,10
O=C(NC(Nc1ccc([N+](=O)[O-])cc1)C(Cl)(Cl)Cl)c1cccc(Cl)c1 (stereo unspecified),92,17,0
COc1cc2c(c(Cl)c1OC)CCN(Cc1ccccc1)CC2c1ccc(C(N)=O)cc1 (stereo unspecified),97,60,7
CN1CCN(Cc2ccc(-c3ccc4c(Nc5ccc(Oc6ccccc6)cc5)ccnc4c3)o2)CC1,99,99,23
CC(=O)Nc1ccc(NC(=O)c2cc(-c3ccc(C)cc3O)n[nH]2)cc1,100,78,0
N=C(Nc1ccccc1)Nc1cccc(Cc2ccc([N+](=O)[O-])cc2)n1,96,19,28
COc1cc2nc(NCCCN3CCCCC3)nc(NCc3ccccc3)c2cc1OC,100,3,12
N#Cc1cccc(C(=O)NC2CCN(CCCCCNC(=O)/C=C/c3ccc(Cl)c(Cl)c3)CC2)c1,100,0,11
O=C(NCc1cccc(F)c1)Nc1cccc(-c2ccc(-c3nc4cc(F)ccc4[nH]3)cc2)c1,84,0,46
N#Cc1ccc(-c2ccc(C(=O)NC3CCN(CCN4CCc5c(cccc5C(F)(F)F)C4)CC3)cc2)cc1,98,51,40
O=C(Nc1cccc(-c2cccc(-c3nc4ccccc4[nH]3)c2)c1)c1ccncc1,99,38,27
CN(C)CCC1CCN(CCS(=O)(=O)c2cccc(Nc3ncc(-c4cccc(F)c4)cn3)c2)CC1,96,12,59

Structure (SMILES),Inhibition (Plasmodium falciparum [1]) [%],Inhibition (Plasmodium falciparum [2]) [%],Inhibition (HepG2) [%]
O=C(c1ccco1)c1cn(CCOc2ccccc2)c2ccccc12,98,10,5
CCNc1cc(C(=O)N[C@@H](Cc2ccccc2)[C@H](O)CNC(C)CC(C)C)c(F)c(N2CCCCS2(=O)=O)c1.O=CO (stereo partly specified),95,66,6
Cn1cnc2c(Nc3ccncc3)nc(-c3ccc(OC(F)(F)F)cc3)nc21.O=C(O)C(F)(F)F,100,65,28
Cc1ccc(Cn2ncc(NC3CCNCC3)c(Cl)c2=O)cc1NC(=O)Nc1ccc(-c2ccccc2)cc1.O=C(O)C(F)(F)F,99,61,18
CCCCN1C(=N)NC(c2ccccc2)(c2ccccc2)C1=O,87,34,19
CS(=O)(=O)c1ccc2[nH]c(-c3cc(-c4ccc(OCCN5CCOCC5)cc4)cnc3N)nc2c1.O=C(O)C(F)(F)F,100,99,43
COc1ccc(NC(=O)c2cc(-c3ccc(NC(C)=O)cc3)cnc2N)cc1,98,5,10
COc1ccc(C#Cc2ccc(-c3c(C)[nH]c(C)c(Cl)c3=O)cc2)cc1,97,97,0
COc1ccc2ncc(C#N)c(CCN3C[C@H](CNCc4ccccc4)[C@H](O)C3)c2n1.Cl,91,24,3
C/N=C(/Nc1c(Cl)cccc1Cl)N(C)C.O=C(O)/C=C/C(=O)O,98,1,0
Cc1cccc(CN2CCCN(Cc3ccc(C(=O)Nc4ccc(C(C)(C)C)cc4)cc3)CC2)c1.O=C(O)C(F)(F)F,97,4,57
COc1ccc2nccc([C@@H](O)CN3CCC(NC(=O)c4cc5c(F)cc(F)cc5[nH]4)CC3)c2c1.CS(=O)(=O)O,100,98,33
COc1ccc2ncc(F)c(CCN3CCC(NCc4cc(OC)c5c(c4)OCCO5)CC3)c2n1.Cl,100,53,0
Cc1cc(-c2cccc3c(NC(=O)N4CCc5cc6nccc(N7CCN8CCC[C@H]8C7)c6cc54)cccc23)cc(C)n1.Cl,100,100,12
COc1cc2ccccc2cc1OCCCN1CCN(CC(c2ccc(F)cc2)N2CCN(C(C)C)CC2)CC1.Cl (stereo unspecified),100,92,72
O=C(Nc1ccccc1)Nc1cccc(-c2nn3c(OCCN4CCCC4)cccc3c2-c2ccncc2)c1,100,98,30
Br.C=CCc1cccc(OC)c1OCCCON1C(=N)N=C(N)NC1(C)C,94,95,58
O=c1cc(NCCC(CNCCc2ccccc2)NCc2cc(Br)cc(Br)c2)[nH]c2ccccc12 (stereo unspecified),98,47,3
CC(C)Cn1c(Sc2ccc(C#N)c([N+](=O)[O-])c2)nnc1-c1cccc(Cl)c1,98,95,24
CCn1ccc2c(N3CCCC3=O)cc(C(=O)N[C@@H](Cc3ccccc3)[C@H](O)CNC3CCCCC3)cc21,99,98,12
